This is a sample that favours compounds with a hit; in the whole collection about 5.4% have one here.
M18AAP inhibitor = PfM18AAP enzyme inhibition | actives 1.2% (n = 290,000) | recombinant PfM18AAP, H-Glu-NHMec fluorogenic cleavage | AID 1822 | inhibition, % at 7.35 µM;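 active means inhibition above the campaign mean inhibition over all tested compounds plus 3 SD, cut at about 28% in these data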;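 further: 0% = plate median of test compound wells and 100% = 2 mM ZnCl2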
beta cell repl = induces beta-cell replication in MIN6 cells | MIN6 cells proliferation, ATPlite luminescence, 48 h; cells starved in 0.2% serum; 100% = growth in 10% serum | proliferation, % at 10 µM | actives 0.29% (n = 330,000) | AID 2380;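 active means compounds whose signal lies at least 3.5 SD above the mean of all wells on their plate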;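 further: 0% = DMSO-treated cells in low-serum medium and 100% = 10% serum control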
SMARCA2 act = SMARCA2 function activation, primary screen. MG213 cells, MMTV-luciferase reporter, dexamethasone, overnight. activation, % at 9.1 µM. actives 1% (n = 370,000); in the data active means activation above about 7.8%;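 further: 0% = vehicle wells and 100% = reference activator wells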
ALR inh = blocks human ALR sulfhydryl oxidase activity; purified ALR, DTT oxidation, H2O2 HRP-luminol luminescence; inhibition, % (no concentration beside the values); actives 3.8% (n = 290,000); AID 485317; P55789;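 active means mean replicate inhibition above about 79%, with every replicate also reaching it, limit read from the data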
Target sequence (P55789 whole entry, looked up): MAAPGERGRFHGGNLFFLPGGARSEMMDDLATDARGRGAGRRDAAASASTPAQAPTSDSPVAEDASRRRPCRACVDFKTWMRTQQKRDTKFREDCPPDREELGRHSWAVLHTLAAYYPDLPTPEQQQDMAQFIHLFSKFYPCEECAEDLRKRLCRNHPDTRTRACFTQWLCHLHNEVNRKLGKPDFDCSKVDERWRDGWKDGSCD
Granule exo inh = lytic granule exocytosis inhibition | actives 0.66% (n = 360,000) | inhibition, % at 10 µM | TALL-104 LAMP-1 surface exposure, flow cytometry; cells stimulated with thapsigargin and PMA;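 active means inhibition above about 55%, limit read from the data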
GASC-1 inh = blocks human GASC-1 demethylase activity | GST-JMJD2C(1-420) H3K9me3 demethylation, DELFIA europium | inhibition, % at 2.35 µM | actives 0.069% (n = 330,000);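 active means more than half of a compound's replicate wells show inhibition beyond 50%, single wells judged on their own value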;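 further: signal counts dimethyl H3K9 product captured on neutravidin plate; 0% = median of DMSO wells and 100% = 0.3 times that DMSO median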
Target sequence (Q9H3R0 1-420 limits assumed): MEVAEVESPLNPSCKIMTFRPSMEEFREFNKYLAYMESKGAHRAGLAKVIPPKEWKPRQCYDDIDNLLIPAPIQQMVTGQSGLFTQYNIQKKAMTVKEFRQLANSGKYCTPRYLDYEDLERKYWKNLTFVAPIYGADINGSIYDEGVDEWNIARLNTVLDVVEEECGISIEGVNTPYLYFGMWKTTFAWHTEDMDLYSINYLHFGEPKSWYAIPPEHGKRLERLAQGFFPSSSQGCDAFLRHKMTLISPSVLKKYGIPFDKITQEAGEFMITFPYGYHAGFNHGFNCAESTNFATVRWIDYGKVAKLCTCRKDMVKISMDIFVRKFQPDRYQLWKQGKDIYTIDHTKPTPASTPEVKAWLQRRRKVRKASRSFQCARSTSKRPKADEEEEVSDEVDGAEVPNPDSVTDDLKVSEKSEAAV
Starred values were filed as active, the others as inactive; ? = inconclusive; nt = no result given.

SMILES | M18AAP inhibitor | beta cell repl | SMARCA2 act | ALR inh | Granule exo inh | GASC-1 inh
Cn1c(CCNC(=O)c2ccc(Cl)cc2)n[nH]c1=S | 9 | -5 | -1 | 96* | 1 | 12
CN(C)/C=N/c1sc2c(c1C#N)CCCC2 | 7 | 1 | 0 | 100* | -8 | 5
Nc1cc(C(F)(F)F)ccc1Nc1ccccc1 | 7 | -3 | 3 | 98* | -2 | 1
CC(=O)N1CCN(c2ccc(NCc3cccc(C)c3)cc2)CC1 | nt | -3 | 1 | 99* | -8 | -6
C=CCN1C(C(=O)OC)CN(Cc2cn(Cc3ccc(C)cc3)nn2)CCS1(=O)=O (configuration not stated) | nt | nt | 2 | nt | nt | nt
O=C(/C=C/c1ccccc1[N+](=O)[O-])c1ccc(F)cc1 | -6 | -7 | -3 | 98* | 0 | 5
Cc1cccc(N2CCN(C(=O)c3ccc4c(c3)NC(=O)C(CSCc3ccc(F)cc3)N4)CC2C)c1 (configuration not stated) | 11 | -7 | nt | 97* | nt | 8
C=CCC12C=C(OC)C(=O)C(C1=O)C(c1ccc(OC)cc1)C2C (configuration not stated) | nt | nt | -2 | nt | nt | nt
N#CC1=C(SCC(=O)c2ccccc2)NC2=C(C(=O)CCC2)C1c1ccco1 (configuration not stated) | 24 | -2 | 5 | 87* | 7 | -16
CCOC(=O)CC[C@H]1CC[C@]2(CCCN(C(=O)C(C)(C)C)C2)O1 | nt | nt | 0 | nt | nt | nt
CCOc1ccc(N(CC(=O)Nc2c(C)n(C)n(-c3ccccc3)c2=O)S(=O)(=O)c2cc(OC)ccc2OC)cc1 | nt | nt | -6 | nt | nt | nt
COc1ccc(N2CCN(C(=O)C3(S(=O)(=O)c4ccc(C)cc4)CC3)CC2)cc1 | 1 | 6 | -3 | 86* | 7 | -23
CCOC(=O)c1[nH]c2ccccc2c1NC(=S)Nc1cccc(C)c1 | 0 | -2 | -1 | 98* | -6 | -11
CCN(Cc1cn(Cc2ccccc2)nn1)S(=O)(=O)c1ccc(N2CCCC2)cc1Br | nt | nt | -6 | nt | nt | nt
CN(C)CCN1CC(O)=C(c2nc3ccccc3s2)C1=N | -2 | 1 | -2 | nt | 0 | 2
CS(=O)(=O)c1cccc(C(=O)Nc2cccc(-c3nc4ccccc4[nH]3)c2)c1 | -1 | -2 | 4 | 99* | -10 | 1
Cc1ccc(NS(=O)(=O)c2ccc(N3CCN(c4ccc(O)cc4)CC3)c([N+](=O)[O-])c2)c(C)c1 | 27 | 0 | -7 | 4 | 2 | 7
COc1cc(-c2nc3ccccn3c2/N=C/c2cccc(OC)c2O)ccc1O | 10 | -2 | -4 | ? | 4 | 0
Fc1ccccc1-c1ccc(/C=N/Nc2nc3ccccc3[nH]2)o1 | 8 | -6 | 4 | 22 | 70* | -5
CCc1ccc(-c2nc(CS(=O)CC(=O)NC3CCCCCC3)c(C)o2)cc1 (configuration not stated) | -15 | 0 | -3 | 99* | -2 | -18
O=C(CCO)c1ccc(O)cc1 | 56* | 0 | 2 | -17 | 9 | 1
O=C(N/N=C/c1ccccc1O)c1ccncc1 | nt | 2 | -5 | -2 | -4 | 8
CCOC(=O)c1cnc(/N=C/N(C)C)s1 | -9 | 3 | 7.9* | nt | 1 | -5
CS(=O)(=O)Cc1ccc(C(=O)Nc2cccc(-c3nc4ccccc4[nH]3)c2)cc1 | -6 | -2 | 3 | -6 | -5 | -34
COC(=O)c1ccc(CNC(=O)CNc2cc(C(F)(F)F)ccc2N2CCOCC2)cc1 | 7 | -2 | 1 | 99* | 0 | ?
SMILES | M18AAP inhibitor | beta cell repl | SMARCA2 act | ALR inh | Granule exo inh | GASC-1 inh
O=C(Nc1ccc(N2CCCC2)cc1)c1ccccc1F | 5 | 0 | 4 | 22 | 11 | 5
COc1ccccc1Cc1c(-c2ccc(C)cc2)nc2ccc(C)cn12 | nt | nt | 7 | nt | nt | nt
O=C(NCc1ccccc1)OCCN1C(=O)CCC12CCC(c1ccccc1)CC2 (configuration not stated) | nt | nt | -3 | nt | nt | nt
CC1CCc2c(sc(/N=C/N(C)C)c2C#N)C1 (configuration not stated) | 1 | 0 | 2 | 1 | 0 | 10
CC(COc1ccccc1C#N)CN1CCC(C(O)(c2ccccc2)c2ccccc2)CC1 (configuration not stated) | nt | nt | -3 | nt | nt | nt
CC(C)CN(C(=O)CN1CCN(c2ccc(O)cc2)CC1)c1c(N)n(CC(C)C)c(=O)[nH]c1=O | 23 | -6 | -4 | 99* | 0 | -5
COC(=O)CSc1nc2cc3c(cc2cc1C)OCO3 | 6 | 1 | -2 | 21 | -4 | 1
O=C(CCl)Nc1ccc(N2CCCCCC2)cc1 | 7 | -5 | 2 | 99* | -2 | 2
CCOc1ccccc1C=C1SC(=S)N(CC)C1=O | nt | nt | 5 | nt | -5 | nt
Cc1cc(C)nc(Sc2ncnc(N)c2[N+](=O)[O-])n1 | 50* | -6 | 1 | 49 | 21 | -4
Cc1ccn2c(NC(C)(C)C)c(-c3cccs3)nc2c1 | 7 | 3 | -1 | 99* | 0 | 3
CCOC(=O)C1CCN(C(=O)Cn2cnc3sc(C)c(S(=O)(=O)N4CCCCC4)c3c2=O)CC1 | -2 | 0 | -2 | -1 | -6 | -4
CCCN1C(=O)S/C(=C/c2ccc(N3CCOCC3)o2)C1=O | 11 | -4 | 1 | 99* | 34 | -25
CC(C)c1ccc(OCC(=O)Nc2cccc(C(=O)Nc3ccccc3C(=O)O)c2)cc1 | -15 | -4 | -2 | 98* | 6 | -7
O=C(CN1CCCN(S(=O)(=O)c2ccc(Br)s2)CC1)Nc1ccc(Cl)cc1 | -5 | -5 | -4 | 91* | 6 | 0
CCOC(=O)[C@]12CCCCC/C=C\1N(CCc1ccc(Cl)cc1)C(=O)[C@H]2CC(=O)NCc1ccccc1 | nt | nt | -5 | nt | nt | nt
Cc1ccc(-c2nc(CS(=O)CC(=O)NC3CC3)c(C)o2)cc1 (configuration not stated) | -6 | 2 | 0 | 99* | -2 | 6
CCCN1C(=O)S/C(=C\c2ccc(N3CCOCC3)o2)C1=O | -4 | -6 | 6 | 86* | 81* | -2
COc1ccc(Sc2cccc3c2S(=O)(=O)N([C@H](C)c2ccccc2)C[C@@H](COCc2ccccc2)O3)cc1OC | nt | nt | 5 | nt | nt | nt
